We go through 21 compounds from PubChem BioAssay (NCI).

Test [1] can be described thus: NCI Yeast Anticancer Drug Screen. Data for the rad50 strain (AID 155).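 Further: 0% = growth of vehicle-only cultures of the same strain.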 Conditions: S. cerevisiae rad50 strain growth inhibition; at 50.0 µM; active compounds read high. The gist of the method:
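DNA repair mutant yeast, compound exposure, growth read-out; inhibition is taken relative to vehicle.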

Test [2] is described as follows: NCI Yeast Anticancer Drug Screen. Data for the mec2-1 strain (AID 157). The following applies: S. cerevisiae mec2-1 strain, at 50.0 µM, active compounds read high. The gist of the method:
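Using mec2-1 yeast: add compound, measure growth, express inhibition versus vehicle-treated cultures.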

Test [3] in a line: NCI Yeast Anticancer Drug Screen. Data for the sgs1 mgt1 strain (AID 161).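 Further: 0% = growth of cultures given vehicle only.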 Conditions: S. cerevisiae sgs1 mgt1 strain, at 50.0 µM, active compounds read high. The gist of the method:
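This yeast growth screen uses a strain with defined DNA-repair lesions; compound-treated growth is compared with vehicle-treated growth.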

The nature of test [4]: NCI Yeast Anticancer Drug Screen. Data for the cln2 rad14 strain (AID 165).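 Further: 0% = growth equal to vehicle treated cultures.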 Conditions: S. cerevisiae cln2 rad14 strain, at 50.0 µM, active compounds read high. In a few lines:
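Yeast strain cln2 rad14, bearing defects in cell cycle control and DNA repair, serves as the test system; values reflect growth inhibition compared with vehicle.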

Test [5] in a line: NCI Yeast Anticancer Drug Screen. Data for the bub3 strain (AID 167). Conditions: S. cerevisiae bub3 mutant strain, at 50.0 µM, active compounds read high. The gist of the method: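 In this screen, a yeast mutant lacking normal mitotic checkpoint function is challenged with compound. Relative growth versus vehicle gives the inhibition value.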
A short description of test [6]: NCI Yeast Anticancer Drug Screen. Data for the mlh1 rad18 strain (AID 175). The following applies: S. cerevisiae mlh1 rad18 strain growth inhibition; at 50.0 µM; active compounds read high. In a few lines:
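Steps: expose repair-defective yeast to compound; measure growth; express inhibition against vehicle-treated controls.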

Each structure is given as a SMILES string. This is part of a sample that, as a whole, favours compounds with a hit. Of some 79,000 tested, about 15% had one in any assay. Values without a mark were called inactive. Calls of active or inactive are those of the source. No stated cut-off is given here; in the data, active means growth inhibition above about 70%; inactive means the rest.

As for `C/C(CC(=O)c1ccccc1)=C1\C(=O)NN(c2ccccc2)C1=O`, the growth inhibition in test [1] was 60.5%; in test [2] it was 47.5%; in test [3] it was 67.7%; in test [4], 56.9%; in test [5], 64.6%; in test [6], 60.1%.
With `Oc1ccc(-c2nc(-c3cccnc3)c(-c3ccc(Cl)cc3)[nH]2)cc1`, the growth inhibition was 3.25% in test [1]; -19.2% in test [2]; 19.9% in test [3]; 12.8% in test [4]; 39.6% in test [5]; 81.7% (active) in test [6].
With `O=C(O)C1C(C2c3ccc(O)cc3Oc3cc(O)ccc32)C2(Cl)C(Cl)=C(Cl)C1(Cl)C2(Cl)Cl` (stereo unspecified), the growth inhibition is 95.3% (active) in test [1]; 94.4% (active) in test [2]; 96.8% (active) in test [3]; 69.2% in test [4]; 81.6% (active) in test [5]; 95.3% (active) in test [6].
For `O=c1nc2c(c(-c3ccc(Br)cc3)[nH]1)COC/C2=C\c1ccc(Br)cc1`, the growth inhibition was 31.1% in test [1]; 17.2% in test [2]; 35.8% in test [3]; 8% in test [4]; 18.1% in test [5]; 31.3% in test [6].
Take `CCC1C(C)(C)c2cc(C)c(C(C)=O)cc2C1(C)C` (stereo unspecified): the growth inhibition is -8.1% in test [1]; -8.75% in test [2]; 7.15% in test [3]; -49.5% in test [4]; 25.6% in test [5]; -3.75% in test [6].
`COC(=O)c1cc(C)c(C(=O)O)c(C)c1`: the growth inhibition in test [1] was 13%; in test [2], 22.5%; in test [3] it was 26.6%; in test [4] it was 16.3%; in test [5] it was 3.9%; in test [6] it was 14.9%.
Take `C/C(=N/N(CCCCN(/N=C(/C)c1ccccc1)c1ccccc1)c1ccccc1)c1ccccc1`: the growth inhibition was 48.5% in test [1]; 13.2% in test [2]; 17.1% in test [3]; 26.3% in test [4]; 1.55% in test [5]; 39.2% in test [6].
In the case of `CS/C(=N\S(=O)(=O)c1cc(C)c(Cl)cc1Cl)NNc1cnc2ccccc2n1`, the growth inhibition was -12.1% in test [1]; -23.4% in test [2]; -7.1% in test [3]; 11.9% in test [4]; -17.2% in test [5]; 1.7% in test [6].
In the case of `Nc1ccc2nc3n(c(=O)c2c1)CCCCC3`, the growth inhibition was -25.1% in test [1]; -11.4% in test [2]; 1.4% in test [3]; 23.2% in test [4]; 0.65% in test [5]; 10.8% in test [6].
On to `CCC1=Nc2ccccc2C(c2ccccc2)NC1=O` (stereo unspecified), for which the growth inhibition in test [1] is -2%; in test [2], -19.7%; in test [3] it was 4.5%; in test [4], 6%; in test [5], -9.65%; in test [6] it was 24.9%.
For the compound `COc1ccc(OC2OC(CO)C(OCc3ccccc3)C(OCc3ccccc3)C2OCc2ccccc2)cc1` (stereo unspecified), the growth inhibition in test [1] is 5.6%; in test [2], -11.7%; in test [3], -11.7%; in test [4], 2.4%; in test [5], -33.6%; in test [6], -42.8%.
Take `Cc1cccc2c1C1c3ccccc3C(=O)CC1CC2=O` (stereo unspecified): the growth inhibition in test [1] was 14.9%; in test [2] it was 30%; in test [3], 22.9%; in test [4], 25.7%; in test [5], 11%; in test [6], 35.2%.
As to `C[N+]1(C)CC2C3C=C(I)C(C3)C2C1` (stereo unspecified), the growth inhibition in test [1] was 26.8%; in test [2], 17.4%; in test [3] it was 15.2%; in test [4], 48.4%; in test [5] it was 11.9%; in test [6] it was 26.1%.
Turning to `O=S1Cc2nc3ccccc3n2C1c1c(F)cccc1F` (stereo unspecified), the growth inhibition in test [1] was 1.25%; in test [2], -6.1%; in test [3] it was -4%; in test [4] it was 21.6%; in test [5] it was 3.6%; in test [6], -18.8%.
On to `CNC(=O)c1ccccc1Sc1ccccc1`, for which the growth inhibition was -4.25% in test [1]; -15.8% in test [2]; -16.3% in test [3]; -34.8% in test [4]; 0.2% in test [5]; 3.15% in test [6].
With `c1ccc(CSc2ccc3ccccc3c2)cc1`, the growth inhibition in test [1] is -4.3%; in test [2], -20.1%; in test [3], -13.5%; in test [4], -51.8%; in test [5], -4.1%; in test [6], -29.9%.
`COc1ccc2c(c1)CCCN1CCc3cc(OC)c(OC)cc3C21` (stereo unspecified): the growth inhibition was 21.1% in test [1]; 60.8% in test [2]; -21.3% in test [3]; -8.85% in test [4]; 4.5% in test [5]; -17.7% in test [6].
Turning to `CCCCCCCC(=O)OCC(=O)c1ccc(-c2ccccc2)cc1`, the growth inhibition in test [1] is -24.8%; in test [2] it was -1.6%; in test [3], 2.85%; in test [4], -28.6%; in test [5], 11.5%; in test [6] it was 3.1%.
Turning to `CCCCCN(C=O)c1ccccc1`, the growth inhibition in test [1] is -4.25%; in test [2], -13.7%; in test [3] it was -19.9%; in test [4], -13.6%; in test [5], -7.4%; in test [6], -2.5%.
Consider `O=C(/C=C\c1ccccc1)Nc1c(Cl)cc(Cl)cc1Cl`, for which the growth inhibition was 0.65% in test [1]; 10.5% in test [2]; 9.05% in test [3]; -8.75% in test [4]; 39.5% in test [5]; 23.3% in test [6].
Turning to `CCOC(=O)N1CN(C(=O)OCC)CN(C(=O)OCC)C1`, the growth inhibition is 15.7% in test [1]; 19.5% in test [2]; 9.45% in test [3]; -7.6% in test [4]; 29.4% in test [5]; -5.45% in test [6].
